This passage reports normalized growth results from PubChem BioAssay AID1159580 (chemical genetic matrix, 2015).

The structures appear in SMILES notation. About 2,000 (36%) of roughly 5,500 compounds were called active. Roughly 18% stayed inconclusive and do not appear here. The list shows a part of the results. Values without a mark were called inactive. Cut-off read from the data, not from the text of the source: active = normalized growth mostly below about 0.91 (no sharp cut-off); inconclusive = no clear call, values can overlap the other calls; inactive = mostly above about 0.92.

This experiment in a line: chemical genetic growth profiling, strain panel (AID 1159580).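 Note: tested at 20 µM; growth read once vehicle control cultures reached saturation at 30 °C; 1 = growth at the plate median or of vehicle wells; lower values mean less growth of the strain.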 The settings on record: growth OD.
[1] abbreviates: S. cerevisiae deletion strains, locus YGR078C, strain PAC10, stronger effect = lower value.
Where [2] appears, read: S. cerevisiae deletion strains, locus YMR307W, strain GAS1, stronger effect = lower value.
Setting [3] is: S. cerevisiae deletion strains, locus YNL153C, strain GIM3, stronger effect = lower value.
Where [4] appears, read: S. cerevisiae deletion strains, locus YNL322C, strain KRE1, stronger effect = lower value.
[5] abbreviates: S. cerevisiae deletion strains, locus YPL055C, strain LGE1, stronger effect = lower value.
The mark [6] stands for this setting: S. cerevisiae deletion strains, locus YPL241C, strain CIN2, stronger effect = lower value.
[7] abbreviates: S. cerevisiae deletion strains, locus YAL013W, strain DEP1, stronger effect = lower value.
The mark [8] stands for this setting: S. cerevisiae deletion strains, locus YBR229C, strain ROT2, stronger effect = lower value.
The mark [9] stands for this setting: S. cerevisiae deletion strains, locus YCL061C, strain MRC1, stronger effect = lower value.
The mark [10] stands for this setting: S. cerevisiae deletion strains, locus YDL101C, strain DUN1, stronger effect = lower value.
Where [11] appears, read: S. cerevisiae deletion strains, locus YDR150W, strain NUM1, stronger effect = lower value.
The mark [12] stands for this setting: S. cerevisiae deletion strains, locus YEL061C, strain CIN8, stronger effect = lower value.
Setting [13] is: S. cerevisiae deletion strains, locus YHR030C, strain SLT2, stronger effect = lower value.
Setting [14] is: S. cerevisiae deletion strains, locus YHR087W, strain rtc3, stronger effect = lower value.
The mark [15] stands for this setting: S. cerevisiae deletion strains, locus YJR043C, strain POL32, stronger effect = lower value.
Where [16] appears, read: S. cerevisiae deletion strains, locus YJR075W, strain HOC1, stronger effect = lower value.
Setting [17] is: S. cerevisiae deletion strains, locus YKL190W, strain CNB1, stronger effect = lower value.
The mark [18] stands for this setting: S. cerevisiae deletion strains, locus YLR039C, strain RIC1, stronger effect = lower value.
The mark [19] stands for this setting: S. cerevisiae deletion strains, locus YLR058C, strain SHM2 (second series), stronger effect = lower value.
[20] abbreviates: S. cerevisiae deletion strains, locus YLR085C, strain ARP6, stronger effect = lower value.
Setting [21] is: S. cerevisiae deletion strains, locus YLR262C, strain YPT6, stronger effect = lower value.
[22] abbreviates: S. cerevisiae deletion strains, locus YML094W, strain GIM5, stronger effect = lower value.
[23] abbreviates: S. cerevisiae deletion strains, locus YMR219W, strain ESC1, stronger effect = lower value.
The mark [24] stands for this setting: S. cerevisiae deletion strains, locus YMR263W, strain SAP30, stronger effect = lower value.
Where [25] appears, read: S. cerevisiae deletion strains, locus YNL298W, strain CLA4 (second series), stronger effect = lower value.
[26] abbreviates: S. cerevisiae deletion strains, locus YNR030W, strain Alg12, stronger effect = lower value.
Setting [27] is: S. cerevisiae deletion strains, locus YPR135W, strain CTF4, stronger effect = lower value.

For the compound `OCc1cnc[nH]1`, the normalized growth is, setting by setting: (S. cerevisiae deletion strains, locus YAL040C, strain CLN3, stronger effect = lower value) 0.98; (S. cerevisiae deletion strains, locus YCL061C, strain MRC1 (second series), stronger effect = lower value) 1; (S. cerevisiae deletion strains, locus YDR363W, strain ESC2, stronger effect = lower value) 1.01; (S. cerevisiae deletion strains, locus YER002W, strain NOP16, stronger effect = lower value) 1.03; under setting [1], 1.01; (S. cerevisiae deletion strains, locus YGR229C, strain SMI1, stronger effect = lower value) 0.987. The normalized growth is, setting by setting: under setting [2], 1; under setting [3], 1.05; (S. cerevisiae deletion strains, locus YNL175C, strain NOP13, stronger effect = lower value) 1.02; (S. cerevisiae deletion strains, locus YNL197C, strain WHI3, stronger effect = lower value) 1.01; (S. cerevisiae deletion strains, locus YNL224C, strain SQS1, stronger effect = lower value) 1.01; under setting [4], 1. For the same compound, the normalized growth (S. cerevisiae deletion strains, locus YOR083W, strain WHI5 (second series), stronger effect = lower value) was 0.989; the normalized growth under setting [5] was 1.01; the normalized growth under setting [6] was 1.01.

For `N#Cc1c(F)cccc1Oc1ccc(F)cc1`, the normalized growth is 0.999 under setting [7]; 0.957 under setting [8]; 1.01 under setting [9]; 0.98 under setting [10]; 0.986 (S. cerevisiae deletion strains, locus YDL134C, strain PPH21, stronger effect = lower value); 0.941 under setting [11]. Also, the normalized growth under setting [12] is 0.966; the normalized growth under setting [1] was 0.971; the normalized growth under setting [13] is 0.848; the normalized growth under setting [14] is 0.948; the normalized growth under setting [15] was 0.999; the normalized growth under setting [16] is 0.946. Moreover, the normalized growth was 0.972 under setting [17]; 0.851 under setting [18]; 0.979 under setting [19]; 0.941 under setting [20]; 0.907 under setting [21]; 0.97 under setting [22]. Moreover, the normalized growth by setting is: under setting [23], 0.971; under setting [24], 0.998; under setting [2], 0.891; under setting [3], 0.991; under setting [25], 0.928; under setting [4], 0.962. The normalized growth is, setting by setting: under setting [26], 0.986; under setting [5], 0.956; under setting [6], 0.978; under setting [27], 0.905.

Regarding `N#Cc1ncc(C(F)(F)F)cc1Oc1ccc(Cl)cc1`, the normalized growth is, setting by setting: under setting [7], 0.921 (active); under setting [8], 0.789 (active); under setting [9], 0.898 (active); under setting [10], 0.868 (active); under setting [11], 0.799 (active); under setting [12], 0.903 (active). Besides, the normalized growth runs as follows: under setting [1], 0.708 (active); under setting [13], 0.843; under setting [14], 0.745 (active); under setting [15], 0.911 (active); under setting [16], 0.594 (active); under setting [17], 0.842 (active). For the same compound, the normalized growth is, setting by setting: under setting [18], 0.694 (active); under setting [19], 0.829 (active); under setting [20], 0.595 (active); under setting [21], 0.658 (active); under setting [22], 0.907; under setting [23], 0.814 (active). For the same compound, the normalized growth is, setting by setting: under setting [24], 0.913; under setting [2], 1.01; under setting [3], 0.892 (active); under setting [25], 0.709 (active); under setting [4], 0.849 (active); under setting [26], 0.737 (active). Moreover, the normalized growth under setting [5] is 0.751 (active); the normalized growth under setting [6] was 0.844 (active); the normalized growth under setting [27] is 0.889; the normalized growth (S. cerevisiae strains, strain wild type, stronger effect = lower value) is 0.851 (active).
